HepG2 tox: qHTS for Inhibitors of TGF-b: Cytotox Counterscreen; HepG2 CAGA-GFP viability, ATP luminescence, 18 h; Potency, µM (highest dose often 46.1 µM), for the others: top-dose activity change, negative = cytotoxicity, hits mostly cytotoxic; 0.76% of 410,000 active; AID 588856, 2011; also: potency is read from the fitted curve at half-maximal effect
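HepG2 CAGA-GFP cells (1000/well, DMEM with 1% FBS) received compound, then TGF-beta at 500 pg/mL final, and were incubated 18 hours at 37 degrees C. Viability was read by CellTiter-Glo luminescence. Media-only wells were set as complete cell-killing and DMSO as no toxicity.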
TGFb SMAD3 inh: qHTS for Inhibitors of TGF-b; HepG2 CAGA-GFP TGF-b/SMAD3 reporter, GFP fluorescence, 18 h; TGF-beta stimulated, 500 pg/mL final; Potency, µM (titrated, usually from 46.1 µM), without a hit: at the top dose activity, negative = inhibition, hits mostly inhibitors; 1.2% of 410,000 active; also: potency is read from the fitted curve at half-maximal effect; % is scaled to controls: 0 for no effect and ±100 for the full control effect; nearly all actives have a fitted effect of over 65% in size
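HEPG2 CAGA-GFP cells (1000/well, DMEM with 1% FBS) were pre-incubated 2 h at 37 degrees C, given compound by pin tool, then stimulated with TGF-beta at 500 pg/mL final for 18 h before per-cell GFP fluorescence imaging.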
TDP1 cell noCPT: qHTS for Inhibitors of human tyrosyl-DNA phosphodiesterase 1 (TDP1): qHTS in cells in absence of CPT | DT40 Tdp1-/- hTDP1 cells, no CPT, ATP luminescence, 48 h | Potency, µM (titrated, usually from 46.2 µM), for the others: at the highest dose activity change, negative = growth inhibition, usual class: inhibitors | 15% of 420,000 active; also: potency is read from the fitted curve at half-maximal effect; % is scaled to controls: 0 for no effect and ±100 for the full control effect; nearly all actives have a fitted effect of over 55% in size
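DT40 Tdp1-/-;hTDP1 cells, no CPT (DMSO vehicle only), 400 cells/well; compounds pin-transferred; ≥48 hr, 37 °C; CellTiter-Glo 30 min RT dark, luminescence read.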
DT40 TDP1 CPT: qHTS for Inhibitors of human tyrosyl-DNA phosphodiesterase 1 (TDP1): qHTS in cells in presence of CPT. chicken DT40 Tdp1-/-;hTDP1 cells + 20 nM CPT, ATP luminescence, 48 h. Potency, µM (highest dose often 46.2 µM), inactives show top-dose activity change, negative = growth inhibition, most hits filed as inhibitors. 12% of 420,000 active. AID 686979, 2013; also: potency is read from the fitted curve at half-maximal effect; % is scaled to controls: 0 for no effect and ±100 for the full control effect; nearly all actives have a fitted effect of over 55% in size
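Chicken DT40 Tdp1-/- cells stably complemented with human TDP1 were seeded at 400 cells/well in medium containing 20 nM camptothecin, exposed to pin-transferred compounds, and grown at 37 °C for at least 48 hr. Viability was read as ATP luminescence.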
IL-1B inflam inh: qHTS for Inhibitors of Inflammasome Signaling: IL-1-beta AlphaLISA Primary Screen; THP-1 LPS/ATP IL-1B secretion, AlphaLISA, 16 h; stronger effect = lower value; activity change, % at 57.5 µM; 4.7% of 360,000 active; in the data active = activity change below about -50%; inconclusive = mostly about -30% to -49%; also: % is scaled to controls: 0 for no effect and ±100 for the full control effect
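Secreted IL-1B measured by AlphaLISA bead assay after 16 h compound exposure of THP-1 cells; compounds (final up to 57.5 uM) added 1 h before LPS (250 ng/mL) and ATP (1.25 mM) stimulation; lower signal means less secretion.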
TDP1 inh: qHTS Assay for Inhibitors of Tyrosyl-DNA Phosphodiesterase (TDP1) | Potency, µM (doses to about 130 µM), inactives show at the highest dose activity change, negative = inhibition, actives largely listed as inhibitors | 0.28% of 350,000 active | Tyrosyl-DNA phosphodiesterase 1 (Homo sapiens), Q9NUW8 | recombinant TDP1, AlphaScreen DNA substrate cleavage; also: potency is read from the fitted curve at half-maximal effect; % is scaled to controls: 0 for no effect and ±100 for the full control effect; nearly all actives have a fitted effect of over 40% in size
Target sequence (Q9NUW8 whole entry, looked up): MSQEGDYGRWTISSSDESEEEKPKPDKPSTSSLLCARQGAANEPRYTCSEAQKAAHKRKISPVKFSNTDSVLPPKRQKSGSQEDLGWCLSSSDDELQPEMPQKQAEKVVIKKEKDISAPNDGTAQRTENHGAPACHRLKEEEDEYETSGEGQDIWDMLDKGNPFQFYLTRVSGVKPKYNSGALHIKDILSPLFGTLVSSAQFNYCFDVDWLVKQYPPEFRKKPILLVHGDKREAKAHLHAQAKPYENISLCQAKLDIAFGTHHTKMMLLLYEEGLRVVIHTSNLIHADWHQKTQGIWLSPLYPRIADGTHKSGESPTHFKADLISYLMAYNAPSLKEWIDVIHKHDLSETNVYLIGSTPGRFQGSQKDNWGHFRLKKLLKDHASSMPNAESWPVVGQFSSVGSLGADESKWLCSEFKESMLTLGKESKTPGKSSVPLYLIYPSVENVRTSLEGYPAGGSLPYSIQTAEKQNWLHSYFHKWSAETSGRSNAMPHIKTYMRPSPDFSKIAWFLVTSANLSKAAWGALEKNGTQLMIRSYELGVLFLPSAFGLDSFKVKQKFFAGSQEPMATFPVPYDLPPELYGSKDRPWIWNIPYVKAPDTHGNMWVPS
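E. coli-derived human Tdp1, 1 nM final. Cpd preinc 15 min RT; substrate 15 nM final, 5 min RT; AS bead mix 10 ug/ml final, 10 min RT. Signal loss = tyrosine-FITC cleavage. No-enzyme wells = max signal.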
Active calls of the source: *; ? = inconclusive; · = no result shown. An excerpt weighted towards active compounds, which were near 18% of everything screened. Unless noted, calls follow the shape of the dose curve; as a rule, active = well fitted curve in the direction sought with a large enough effect; inconclusive = small, poorly fitted or top-dose-only effect, or another doubt; inactive = no such curve, though single readings can be large; an effect the other way counts as inactive or inconclusive.

SMILES	HepG2 tox	TGFb SMAD3 inh	TDP1 cell noCPT	DT40 TDP1 CPT	IL-1B inflam inh	TDP1 inh
COc1ccc(C(CNC(=O)c2ccc(NS(=O)(=O)c3ccc(F)c(C)c3)cc2)N2CCCC2)cc1 (stereo not given)	0%	2%	?	-19%	-9	·
COc1ccc(N(C(=O)c2snc(C(N)=O)c2N)C(C(=O)NC2CCCCC2)c2ccc(C)o2)c(OC)c1 (stereo not given)	4%	17%	21µM*	12µM*	-4	18%
CC1(C)CC(NC(=O)c2coc(=O)c(Br)c2)CC(C)(C)N1	-3%	7%	0.52µM*	0.33µM*	-15	-4%
C=C1CCN(C(Cc2ccccc2)C(=O)NCc2ccc(Cl)cc2)S(=O)(=O)c2ccccc21 (stereo not given)	-2%	-12%	·	·	·	7%
O=c1cc(O)c2c(=O)n(Cc3ccccc3)c3ccccc3c2o1	-14%	-5%	23µM*	?	26	4%
O=S(=O)(c1ccccc1F)N1CCN(Cc2cc3c(cc2O)OCO3)CC1	4µM*	-27%	-20%	-5%	-2	7%
CCCCNC(=O)Cn1ncc2c(C)n(Cc3cccc(Cl)c3)c(C)c2c1=O	-10%	-5%	21µM*	23µM*	·	-5%
COc1ccccc1NC(=S)N(CCN1CCCCCC1)Cc1cccs1	-13%	-21%	9.2µM*	?	-13	5%
CCC(=O)N1CCc2cc(S(=O)(=O)CCC(=O)NCc3ccco3)ccc21	-15%	-3%	2.9µM*	-102%	32	5%
CCc1nc2c(OCc3c(C)noc3C)cccn2c1N(C)C(=O)C(C)C	3%	14%	?	?	6	·
CSc1ncc(CN2CCc3c([nH]c4ccccc34)C2C(C)(C)C)cn1 (stereo not given)	-6%	?	23µM*	?	6	4%
COc1ccccc1C(=O)NC(=O)COC(=O)c1ccc(Cl)nc1	0%	9%	-1%	0%	6	·
COc1ccc(C)cc1NC(=O)CN1C(=O)COc2ccc(S(=O)(=O)N3CCCCC3)cc21	0%	10%	?	?	-8	5%
NC(=O)c1c(NC(=O)c2cccs2)sc2c1CCCCCC2	-31%	-15%	?	?	-84*	0%
CC(C)CN1CC[C@@]2(CCCN(C(=O)c3ccco3)C2)C1	·	·	-3%	1%	·	·
COc1ccc(C(=O)NNc2ncnc3c2cnn3-c2cccc(Cl)c2)cc1OC	-1%	-1%	?	?	·	-3%
CCOc1ccc(S(=O)(=O)N(C)c2ccc(OCC(=O)NCCc3ccc(OC)cc3)cc2)cc1	0%	-5%	23µM*	21µM*	2	-2%
O=C1Nc2c(Br)cccc2C1=O	-101%	?	12µM*	8.2µM*	73	0%
O=C(Nc1c(C(=O)c2ccc(Cl)cc2)oc2ccccc12)c1cc(=O)c2ccccc2o1	4%	1%	?	0%	·	6%
O=C(Nc1cccc(F)c1)C1CCN(S(=O)(=O)c2ccc3[nH]c4c(c3c2)CCCCC4)CC1	-32%	-27%	?	?	·	11%
N#C/C(=C/c1ccc2c(c1)OCO2)C(=O)Nc1ccc(O)cc1	-53%	-15%	12µM*	7.3µM*	-21	1%
CCCN=C1N/C(=C\c2ccco2)C(=O)N1c1ccccc1	-13%	5%	-16%	?	-17	3%
CCc1nn(CC(=O)Nc2c(C)cc(C)cc2C)c(=O)c2cc3sccc3n12	-8%	-1%	-15%	-4%	·	0%
COc1ccccc1-c1nnc(C2CCN(C(=O)c3ccccc3C)CC2)o1	2%	?	-17%	?	·	4%
CC(C)N1CC=C2C(C#N)=C(N)C(C#N)(C#N)[C@H](c3ccoc3)[C@H]2C1	·	·	·	·	·	2%
SMILES	HepG2 tox	TGFb SMAD3 inh	TDP1 cell noCPT	DT40 TDP1 CPT	IL-1B inflam inh	TDP1 inh
CC1(C(=O)NCCc2c[nH]c3ccccc23)CCN1Cc1csc2ccccc12 (stereo not given)	-20%	-12%	-2%	0%	23	·
COc1ccc2nc(NS(=O)(=O)c3ccc(C)cc3)c(Nc3cc(Cl)ccc3OC)nc2c1	-14%	455%	23µM*	?	·	-1%
Cc1ccc(NC(=O)c2ccc3c(c2)CCN3S(C)(=O)=O)cc1C	-25%	2%	?	-110%	-18	·
CCC(C)NC(=O)C1(O)c2cc(Br)ccc2NC(=O)N1c1cccc(OC)c1 (stereo not given)	0%	-3%	2%	-23%	34	·
Clc1cccc(-c2nc3ccc(Cl)cn3c2Cc2ccsc2)c1	-41%	16µM*	?	?	103	·
COc1ccc2c(c1)c(=O)c(C(=O)c1ccc(C)cc1)cn2Cc1ccccc1F	-34%	?	?	?	·	5%
COc1ccc(-c2csc(C(C)(O)c3cccc(OC)c3)n2)cc1 (stereo not given)	-23%	-9%	?	16µM*	9	·
O=c1c2ccccc2sn1-c1ccc(S(=O)(=O)N2CCCCC2)cc1	6%	-1%	16µM*	2.1µM*	-91*	-1%
CSc1ccc(CNC(=O)c2ccc3c(c2)N(C)C(=O)C2CCCCN32)cc1 (stereo not given)	-40%	3%	?	?	·	9%
COCCN1CCn2c(nc3cc(NC(=O)NC4CCCCC4)ccc32)C1	-11%	-3%	16µM*	?	-24	6%
CCc1ccc(CN(C)C(=O)c2cc(COc3cc(C)c(Cl)c(C)c3)on2)nc1	-43%	?	?	16µM*	0	-4%
Nc1ccccc1C(=O)Nc1cccc(C(=O)O)c1	-1%	4%	-11%	-19%	2	-2%
Cc1ccc(N2C(=O)CC(N3CCN(C)CC3)C2=O)cc1 (stereo not given)	·	·	·	·	·	5%
